# The campaign covered roughly 290,000 compounds. About 2,000 (0.69%) were called active. No stated cut-off is given here; in the data, active means activity change below about -30%; inactive means the rest, inconclusive results apart. This excerpt belongs to a sample that is enriched for actives.
# Test: qHTS Assay for Inhibitors of Fructose-1,6-bisphosphate Aldolase from Giardia Lamblia: Coupling assay counterscreen
# Settings: coupling enzyme system counterscreen, AmpLite Red fluorescence; at 58.2 µM (top of the series)
# Summary of the method: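 Activity here indicates interference with the coupling reaction, not aldolase inhibition. Compounds at 57.5 uM final met coupling enzymes for 10 min at RT; substrate and AmpLite Red detection followed, with a 525/598 nm fluorescence read after 20 min.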
# On the % scale 0 is the no-effect control and ±100 the full control effect.
row,SMILES,"activity change, negative = inhibition"
1,COc1ccc(CC(=O)Nc2c(C(N)=O)oc3ccccc23)cc1,2.14% (inactive)
2,Cc1ccc(OCC(=O)Nc2ccccc2Sc2ccc(Cl)cc2)c([N+](=O)[O-])n1,-30.3% (active)
3,COC(=O)c1ccc(NC(=O)CSc2nnc(CNc3ccc(OC)cc3)n2C)cc1,-19.7% (inactive)
4,Oc1cc2c(cc1O)CN(C(=S)NCCc1ccc(Cl)cc1)CCC2,-10.5% (inactive)
5,COc1ccc(C(=O)NC2=NCCS2)c(OC)c1,0.219% (inactive)
6,COc1cccc(CC2(CO)CCCN(CC3=Cc4cc(OC)ccc4OC3)C2)c1 (configuration not stated),-1.06% (inactive)
7,COc1ccc(C2=Nn3c(nnc3-c3ccccc3O)SC2)cc1,-2.11% (inactive)
8,O=[N+]([O-])c1ccc(N/N=C/c2ccccc2)cc1,1.24% (inactive)
9,CCC(=O)Nc1ccc2nn(-c3ccc(F)cc3)nc2c1,0.799% (inactive)
10,CC(C)N(C(=O)c1ccc(-c2ccccc2F)cc1)C(C)C,-0.0112% (inactive)
11,COc1ccc2cc1Oc1ccc(cc1)C[C@H]1c3cc(c(OC)cc3CCN1C)Oc1c(O)c(OC)cc3c1[C@H](C2)N(C)CC3,3.01% (inactive)
12,O=C(NCc1ccccc1Cl)c1ccc2c(=O)n(CC3CCCO3)c(=S)[nH]c2c1 (configuration not stated),2.3% (inactive)
13,Clc1ccccc1-c1cc(NCCN2CCOCC2)ncn1,2.16% (inactive)
14,Clc1ccccc1CSc1nnc(-c2ccco2)c(-c2ccco2)n1,-6.43% (inactive)
15,CC(C)C1=CC2=CC[C@@H]3[C@](C)(CO)CCC[C@]3(C)C2CC1 (some centres not stated),-1.26% (inactive)
16,COc1cccc([C@@H]2Oc3ccc(Br)cc3C(=O)[C@H]2OC(=O)NCc2ccc3c(c2)OCO3)c1,1.06% (inactive)
17,Cc1ccc2cc3cc(C(=O)N4CCCCCC4)oc3nc2c1,-75.9% (active)
18,Cc1cc2nc3c(=O)n(Cc4ccccc4)c(=O)[nH]c3nc2cc1N,-26.3% (inactive)
19,Cc1cc(C)c(C#N)c(N2CCC(C(N)=O)CC2)n1,0.379% (inactive)

row,SMILES,"activity change, negative = inhibition"
1,Cc1ccc(OCc2nnc(SC3CCc4ccccc4C3=O)n2C)cc1 (configuration not stated),-79.8% (active)
2,COC(=O)C(C(=O)OC)[C@@H](NC=O)c1ccccc1,1.57% (inactive)
3,O=S(=O)(Nc1cccc(Oc2ccc(Cl)cc2)n1)c1ccc(F)cc1,3.65% (inactive)
4,O=[N+]([O-])c1ccc(N(CCO)Cc2ccccc2)c([N+](=O)[O-])c1,-1.63% (inactive)
5,CCN1C(=S)N[C@@H](c2cccc(C(F)(F)F)c2)C(C(=O)OC)=C1C,2.17% (inactive)
6,Cc1cc(C(F)F)n2nc(C(=O)Nc3ccc(S(=O)(=O)NC45CC6CC(CC(C6)C4)C5)cc3)nc2n1,0.756% (inactive)
7,Cc1ccc(OCc2nc3ccccc3n2C)cc1,-0.274% (inactive)
8,Cc1ccc(-c2ccnc3[nH]n(-c4ccccc4)c(=O)c23)cc1,2.09% (inactive)
9,CC1(c2ccc3ccccc3c2)NC(=O)N(CC(N)=O)C1=O (configuration not stated),-1.62% (inactive)
10,O=C1C2C3C=CC(C3)C2C(=O)N1c1ccc(-c2nc3ccccc3c(=O)o2)cc1 (configuration not stated),-9.8% (inactive)
11,Cn1cccc1/C=N/NC(=O)CNc1cccc2ccccc12,-1.22% (inactive)
12,Cc1cccnc1NC(=O)CSc1nnc(COc2ccc(C(C)C)cc2)n1C,-3.92% (inactive)
13,Cc1ccc(Cn2c(C)c3cnn(CC(=O)NCc4ccccn4)c(=O)c3c2C)cc1,0.293% (inactive)
14,CC(C)(C)NC(=O)COc1ccc(CNc2ccc3[nH]c(=O)[nH]c3c2)cc1,-49.7% (active)
15,CCOC(=O)c1ccccc1CN1C(=O)c2ccccc2S1(=O)=O,-1.95% (inactive)
16,COc1ccc(CC(=O)NCC(=O)N/N=C/c2cc(Br)ccc2OC)cc1,-33.8% (active)
17,CC1=C(C(N)=O)C(c2ccc(F)cc2)n2nc(CCCO)nc2N1 (configuration not stated),-0.212% (inactive)
18,Cc1cc(Br)ccc1NC(=S)NC1CCCC1,2.32% (inactive)
19,CS(=O)(=O)c1sc2nc(-c3ccccc3)cc(-c3ccccc3)c2c1N,1.12% (inactive)

row,SMILES,"activity change, negative = inhibition"
1,CCOC(=O)C1=C(c2ccc(OC)cc2)C(=O)c2ccccc2C1=O,-63.5% (active)
2,C=CCOc1ccccc1/C=N/NC(=O)Cc1ccccc1,3.68% (inactive)
3,CCCc1cc(=S)n2c([nH]c3ccccc32)c1C#N,-7.83% (inactive)
4,O=C(NCc1ccccn1)c1ccc2nc(-c3ccco3)c(-c3ccco3)nc2c1,-38.7% (active)
5,Oc1ccc2ccccc2c1N=Nc1nccs1,-6.8% (inactive)
6,c1ccc2cc3c(NCCN4CCOCC4)ccnc3cc2c1,-52.2% (active)
7,Cc1ccc(NC(=O)CN2C(=O)NC(C)(c3ccc(Cl)cc3)C2=O)c(Br)c1 (configuration not stated),8.8e-05% (inactive)
8,CCCCCCCCCc1ccc(OCCOCCOCCOCCOCCOCCOCCOCCOCCO)cc1,0.692% (inactive)
9,CC1(C)c2[nH]c3ccccc3c2C[C@H]2C(=O)N(N)CC(=O)N21,2.07% (inactive)
10,COc1ccc(C2CC(O)(c3ccccc3)Oc3cc(C)cc(C)c32)cc1 (configuration not stated),-4.71% (inactive)
11,COc1cccc(C(=O)CC(=O)C(=O)Nc2ccc([N+](=O)[O-])cc2C)c1,-0.191% (inactive)
12,COc1ccc2c(c1)C(=C(C#N)C#N)C(=O)N2CCc1ccccc1,-35.5% (active)
13,Cc1ccc(/C=N/NC(=O)CNC(=O)COc2ccccc2)o1,0.654% (inactive)
14,O=C(CC(n1cncn1)C(Cl)(Cl)Cl)c1ccc([N+](=O)[O-])cc1 (configuration not stated),-0.311% (inactive)
15,COC1=C(N2CCOCC2)C(=O)c2ccccc2C1=O,-31.1% (active)
16,O=[N+]([O-])c1ccc(O)c(/C=N/Nc2ccccc2[N+](=O)[O-])c1,0.257% (inactive)
17,CCOC(=O)C1=C(C(=O)OCC)C(C(=O)OCC)N(S(=O)(=O)C(F)(F)F)c2ccccc21 (configuration not stated),0.565% (inactive)
18,COc1c(O)ccc2c1CN1CCc3cc4c(cc3C1C2)OCO4 (configuration not stated),-31.7% (active)
19,Cc1cccc(C(=O)Nc2nnc(S(=O)(=O)N3CCCCCC3)s2)c1,-16.7% (inactive)

# From PubChem BioAssay AID2472 (National Center for Advancing Translational Sciences (NCATS), 2010)
